Assay results as given in ChEMBL document CHEMBL4888484, “Replenishing the malaria drug discovery pipeline: Screening and hit evaluation of the MMV Hit Generation Library 1 (HGL1) against asexual blood stage Plasmodium falciparum ,using a nano luciferase reporter read-out” (2022).
Screen size: about 150,000 compounds; about 540 (0.36%) showed an effect of 50% or more. Shown is part of a subset that was picked to be rich in strong results.

What follows are molecules tested on Plasmodium falciparum (assay: Primary screen in NF54 nanoGlo assay, in single point, at 2uM, 72h; a lower Z score goes with more inhibition). Details: timepoint 72 hour.
Format: functional, Erythrocyte
With `C[C@H]1[C@@H]2[C@@H](O)C([C@H](C)C(=O)NC3CCCC3)CC[C@@]2(C)CC[C@@H]1NC(=O)c1ccc(C#N)cc1` (some centres not stated) the “% Inhibition” value was 37% and the Z score was 1.5. For `O=C(CCn1c(=O)[nH]c2ccsc2c1=O)NCc1ccccc1`, the “% Inhibition” value was 59% and the Z score was -1.7. For `CN1C[C@@H](N)C[C@H]1c1nc(COc2ccc(F)cc2)nn1CC(F)(F)F`, the “% Inhibition” value was 1% and the Z score was -0.2. With `O=C(CCn1cnc2cc(-c3noc(-c4ccccn4)n3)ccc21)N1CCOCC1` the “% Inhibition” value was -9% and the Z score was 1.86. With `Cc1cnccc1NCCNCc1cccc(O)c1Cl` the “% Inhibition” value was 88% and the Z score was -13.09. With `CC(C)[C@H](NC(=O)Nc1cc(Cl)ccc1Cl)c1ncc[nH]1` the “% Inhibition” value was -5% and the Z score was 0.62. `CCCCN(C)c1cc([C@H]2C[C@@H](N)C2)nc(N)n1` was tested, and the “% Inhibition” value was -3% and the Z score was 0.38. In the case of `c1[nH]nnc1CCN1CCOC[C@@H]1CC1CCOCC1`, the “% Inhibition” value was 5% and the Z score was -1.02. In the case of `O=S(=O)(Cc1ccc(OC(F)(F)F)cc1)Nc1cccnc1-n1cccn1`, the “% Inhibition” value was 2% and the Z score was -0.39. `CC(=O)c1ccc(CNc2ncc(Cl)cn2)nc1C` was tested, and the “% Inhibition” value was -16% and the Z score was 1.6. With `CCc1ncc(CN2CCC[C@H](NC(=O)CN3CCOC3=O)CC2)cn1` the “% Inhibition” value was 9% and the Z score was -1.74. `CCCC(O)(CCC)CC(=O)N1CCN(C(=O)OCC)CC1` was tested, and the “% Inhibition” value was -7% and the Z score was 0.63. `CN1CCC(NCCOCc2ccc(Cl)cc2Cl)CC1` was tested, and the “% Inhibition” value was 0% and the Z score was 0. `CC1=C(C(=O)N2C[C@H]3CC=CC[C@H]3C2)C(C)NC(=O)N1` (some centres not stated) was tested, and the “% Inhibition” value was -13% and the Z score was 2.39. `C[C@]1(c2cnccn2)NC(=O)N(Cc2cc(F)ccc2OC(F)F)C1=O` was tested, and the “% Inhibition” value was -4% and the Z score was 0.57. In the case of `Cc1ccsc1-c1noc([C@@H]2COCCN2C)n1`, the “% Inhibition” value was 87% and the Z score was -14.98. In the case of `NC(=O)C1CCN(C(=O)Cc2ccc(-c3ccccc3)cc2)CC1`, the “% Inhibition” value was -4% and the Z score was 0.36. `Cc1nc(C(F)(F)F)c(CN(C)C[C@H]2CCOC2)s1` was tested, and the “% Inhibition” value was -8% and the Z score was 1.25. For `CCN(C(=O)COc1cccc(C)c1)[C@H](c1ccc(C)cc1)c1c[nH]c2ccccc12`, the “% Inhibition” value was 6% and the Z score was -0.77. With `Cn1nc(-c2nc(-c3cccc(F)c3)no2)c2c1CCN(C(=O)c1ccccn1)C2` the “% Inhibition” value was 12% and the Z score was -1.38. With `Cc1ccc(-n2ncc3c(N)c4c(nc32)CCCC4=O)cc1` the “% Inhibition” value was 12% and the Z score was -2.26. For `CCc1nc2ccccc2c(C(=O)N2CCN(c3cc(OC)ncn3)CC2)c1C`, the “% Inhibition” value was -13% and the Z score was 1.69. For `O=C(CN(CC1CCCO1)C(=O)C1CC1(Cl)Cl)N1CCCC1` (configuration not stated), the “% Inhibition” value was -19% and the Z score was 1.85. For `Cc1ccc(-c2csc(-c3nc(-c4ccccc4)cs3)n2)c(C)c1`, the “% Inhibition” value was 10% and the Z score was -1.13. `O=C(Nc1ccc(Cc2ccc(NC(=O)c3ccc(Br)cc3)c(O)c2)cc1O)c1ccc(Br)cc1` was tested, and the “% Inhibition” value was 60% and the Z score was -1. For `CC1CCN(Cn2c(=S)sc3ccccc32)CC1`, the “% Inhibition” value was -4% and the Z score was 0.63. In the case of `CCC1([C@@](O)(C#CCN2CCCCCC2)c2ccccc2)CCCC1`, the “% Inhibition” value was -16% and the Z score was 1.41. With `Cc1cc(N(C)C(=O)c2nccn3ccnc23)ccc1Br` the “% Inhibition” value was 26% and the Z score was -3.49. In the case of `COc1ccc(CCNC(=O)N2CC=C(C(F)(F)F)CC2)cc1F`, the “% Inhibition” value was 6% and the Z score was -1.17. With `Cc1ccc(N2C[C@H](C(=O)O)[C@@H](C(C)C)C2)nn1` the “% Inhibition” value was -13% and the Z score was 1.69. For `CCOc1ccc(CN2CCC[C@@](F)(C(=O)N3CCOCC3)C2)cc1OC`, the “% Inhibition” value was -11% and the Z score was 0.93. For `COC(=O)Nc1nc(-c2ccccc2)c(-c2nc3ccccc3c(=O)n2-c2ccc(OC)cc2)s1`, the “% Inhibition” value was 51% and the Z score was -6.56. With `CS(=O)(=O)CCc1ccc(N[C@H]2CCc3ccc(F)cc32)cc1` the “% Inhibition” value was -8% and the Z score was 1.03. For `COc1cccc2c1Oc1c(c(=O)n(-c3ccccc3)n1CC(=O)Nc1cccc(F)c1)C2`, the “% Inhibition” value was -19% and the Z score was 1.9. In the case of `CCOC(=O)c1ncc(Cl)c(C#N)c1Cl`, the “% Inhibition” value was 50% and the Z score was 0.88. `N#Cc1c(CN2CCOCC2)cc(=O)n2c1[nH]c1ccccc12` was tested, and the “% Inhibition” value was 35% and the Z score was -0.01. In the case of `NC(=O)c1ccc(NCCOc2cccc(Cl)c2Cl)nn1`, the “% Inhibition” value was -9% and the Z score was 1.2. With `Cc1nonc1CC(=O)NCCCn1ccnn1` the “% Inhibition” value was -4% and the Z score was 0.49. With `CCOc1ccc(N2C[C@@H](C(=O)NCCc3ccco3)CC2=O)cc1` the “% Inhibition” value was 0% and the Z score was -0.05. In the case of `Cc1ccc2nc(-c3cc4ccccc4o3)cn2c1`, the “% Inhibition” value was 61% and the Z score was -5.65. With `Cc1cc(NC(=O)Cc2ccc(-c3ccccc3)cc2)n(-c2nc3c(c(=O)[nH]2)CCC3)n1` the “% Inhibition” value was -4% and the Z score was 0.86. `Cc1ncsc1CCN(C)CCn1cc[nH]c1=O` was tested, and the “% Inhibition” value was -15% and the Z score was 3.22. `N#Cc1ccccc1OCCN1CCS(=O)(=O)CC1` was tested, and the “% Inhibition” value was -3% and the Z score was 0.38. `Cc1cc(C)c2nc(C)cc(Nc3ccc(O)cc3)c2c1` was tested, and the “% Inhibition” value was 85% and the Z score was -12.86. For `O=C(CN1CCN(CC(=O)c2ccccc2)CC1)c1ccccc1`, the “% Inhibition” value was 0% and the Z score was -0.02. In the case of `Nc1c(-c2nc3ccccc3[nH]2)c2nc3ccccc3nc2n1Cc1ccccc1F`, the “% Inhibition” value was 78% and the Z score was -5.76. `COc1ccc(-[n+]2c(-c3ccc(-c4ccccc4)cc3)cn3c2COCC3)cc1` was tested, and the “% Inhibition” value was 58% and the Z score was -11.93. In the case of `C#CCCCCC(=O)Nc1ccc(C#N)cn1`, the “% Inhibition” value was 4% and the Z score was -0.84. For `O=C(Cc1ccc(N(Cc2cccc(F)c2)C(=O)C2CCCC2)cc1)NCCN1CCCCC1`, the “% Inhibition” value was 59% and the Z score was -9.89. `O=C(NCCn1c(=O)[nH]c2ccsc2c1=O)c1cc(-c2ccc(F)cc2)c[nH]1` was tested, and the “% Inhibition” value was -4% and the Z score was 0.72. In the case of `Cc1[nH]c2ncnc(NC(=O)c3cccc(-n4ccnn4)c3)c2c1C`, the “% Inhibition” value was 65% and the Z score was -1.3. `CC(C)n1cc(C(=O)N(CCOc2ccc(Cl)cc2)Cc2ccco2)cn1` was tested, and the “% Inhibition” value was -9% and the Z score was 1.28. With `CC(c1ccccc1)N1C(=O)c2ccccc2C1c1c[nH]c2ccccc12` (configuration not stated) the “% Inhibition” value was 43% and the Z score was -5.38. For `Cc1ccc(NC(=O)Cn2ccc3ccc(-c4nnc(C)o4)cc32)cc1`, the “% Inhibition” value was -3% and the Z score was 0.31. `COCC(=O)Nc1cc(C)nn1-c1nc2c(c(=O)[nH]1)CCC2` was tested, and the “% Inhibition” value was 1% and the Z score was -0.17. `Cc1nn(-c2ccc(Cl)cc2)cc1-c1noc(C(=O)NC2CCC(C)CC2)n1` (configuration not stated) was tested, and the “% Inhibition” value was -10% and the Z score was 1.19. For `Cc1nc(C)c(CC(=O)N2CCN(c3ccccc3)CC2)c(=O)[nH]1`, the “% Inhibition” value was -33% and the Z score was 3.87. With `CCCC(C)NC(=O)C(C)NC1CCN(C(C)=O)CC1CC` (configuration not stated) the “% Inhibition” value was -2% and the Z score was 0.22. For `CC(CNC(=O)C(=O)NC(C)CCc1ccccc1)Cc1ccccc1` (configuration not stated), the “% Inhibition” value was -11% and the Z score was 1.26. In the case of `Cc1cc(C)cc(NC(=O)C23CCC(C)(C(=O)C2=O)C3(C)C)c1` (configuration not stated), the “% Inhibition” value was 9% and the Z score was -1.39. `O=C(Cn1cc2c(n1)CCCCCC2)NCCc1ccc(Cl)cc1` was tested, and the “% Inhibition” value was 6% and the Z score was -0.96. With `Cc1cnccc1NCCNCc1nc(C(C)C)cs1` the “% Inhibition” value was 6% and the Z score was -0.58. For `CCC1CCC(C(=O)NCC(=O)N2CCn3cncc3C2)CC1` (configuration not stated), the “% Inhibition” value was -22% and the Z score was 2.8. For `COC(=O)Nc1nc(-c2ccccc2)c(-c2nccc(OCC(F)(F)F)c2C)s1`, the “% Inhibition” value was 30% and the Z score was -3.82. For `CCN(CCN(C)C)C(=O)c1cccc(-c2ccc3nccc(N)c3c2)c1`, the “% Inhibition” value was 96% and the Z score was -13.62. For `CCn1c(N)c(-c2nc3ccccc3[nH]2)c(=O)c2ccccc21`, the “% Inhibition” value was -1% and the Z score was 0.15. `Cc1cc(C)nc(-n2nc(C)c(CCc3ccccc3)c2O)n1` was tested, and the “% Inhibition” value was 32% and the Z score was -3.67. In the case of `O=C(NCCc1nc2ccccc2[nH]1)C(F)(F)c1ccc(F)cc1`, the “% Inhibition” value was 4% and the Z score was -0.36. In the case of `NC1CC(c2cc(N3CCCCCCCC3)ncn2)C1` (configuration not stated), the “% Inhibition” value was -23% and the Z score was 2.99. In the case of `CCc1nc(CCNC(=O)Cc2sc(N)nc2C)no1`, the “% Inhibition” value was -22% and the Z score was 2.33. For `COc1ccc(-c2nccn3cc(C(=O)N4CCCC4)nc23)cc1`, the “% Inhibition” value was 26% and the Z score was -2.95. For `COc1ccc(Cl)cc1C(=O)Nc1cc(C2CC2)nn1-c1nc(C)cc(=O)[nH]1`, the “% Inhibition” value was 63% and the Z score was -6.61. In the case of `Cc1ccc(CN2CCC3(CC2)c2nc[nH]c2CCN3C(=O)C2CCC2)cc1C`, the “% Inhibition” value was -14% and the Z score was 1.47. In the case of `CCOc1cc(CN2CC[S+]([O-])CC2)ccc1OC`, the “% Inhibition” value was 6% and the Z score was -1.1. With `c1nc(NCCC2CCCCC2)c2cnoc2n1` the “% Inhibition” value was 7% and the Z score was -0.88. For `Oc1ccccc1C1=NN[C@@](O)(C(F)(F)C(F)F)C1`, the “% Inhibition” value was -6% and the Z score was 0.8. In the case of `Cc1ccc(S(=O)(=O)N2CCN(C(=O)NCc3nccn3C)CC2)cc1`, the “% Inhibition” value was -12% and the Z score was 2.31. In the case of `O=C(Nc1[nH]c(=O)ncc1F)c1cccc2ccccc12`, the “% Inhibition” value was 85% and the Z score was -7.83. For `CC1(C(=O)Nc2n[nH]c3cc(F)ccc23)CC2CCC1O2` (configuration not stated), the “% Inhibition” value was -7% and the Z score was 1.08. For `O=C(Nc1nc2cccc(Cl)c2o1)c1cccc(F)c1`, the “% Inhibition” value was 89% and the Z score was -8.47. With `Cc1noc(C(F)(F)F)c1C(=O)NCC1(C2(O)CCC2)CC1` the “% Inhibition” value was -10% and the Z score was 1.69. In the case of `Cc1cc(-c2cncc(CN3CCC(C(N)=O)CC3)c2)ccc1F`, the “% Inhibition” value was -2% and the Z score was 0.18. For `O=C(c1nnn(-c2ccccc2Cl)c1-c1cccnc1)N1CCC(Cc2ccccc2)CC1`, the “% Inhibition” value was 40% and the Z score was -5.19. For `CCc1cccc2c(C3=CCN(c4ccc5nnc(C(F)(F)F)n5n4)CC3)c[nH]c12`, the “% Inhibition” value was 11% and the Z score was -2.04. `CC(C)(C)c1ccc(=O)n(CC2CN(c3cnsn3)C2)n1` was tested, and the “% Inhibition” value was -16% and the Z score was 2.38. With `CC[N+](CC)(CC(=O)OC1CC2CCC1(C)C2(C)C)CC(=O)OC1CC2CCC1(C)C2(C)C` (configuration not stated) the “% Inhibition” value was 77% and the Z score was -8.45.
